# From the supplement of paper PMC4466140
# Legend:
# Assay in all cases: SPOT peptide array binding signal intensity (averaged, normalized) (arbitrary units (background-subtracted, floor 0; scale differs between SH3 domains)); higher = stronger binding of the SH3 domain to the peptide
# [1] = target: AgAbp1
# Method: (§1)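 GST-tagged SH3 domains from S. cerevisiae (Sc), A. gossypii (Ag), C. albicans (Ca) and S. pombe (Sp) were incubated at 10 ug/ml overnight at 4 C on cellulose SPOT membranes carrying 292 synthetic 15-mer peptides mined from the S. cerevisiae proteome (cysteines replaced by serines). Binding was detected with anti-GST antibody, HRP secondary and chemiluminescence, quantified with Genespotter, and reported as normalized spot intensities averaged over biological replicates.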
# [2] = target: AgBbc1
# Method: as §1
# [3] = target: AgBem1-D1
# Method: as §1
# [4] = target: AgBzz1-D1
# Method: as §1
# [5] = target: AgBzz1-D2
# Method: as §1
# [6] = target: AgCyk3
# Method: as §1
# [7] = target: AgFus1
# Method: as §1
# [8] = target: AgHof1
# Method: as §1
# [9] = target: AgHse1
# Method: as §1
# [10] = target: AgLsb1
# Method: as §1
# [11] = target: AgLsb4
# Method: as §1
# [12] = target: AgMyo5
# Method: as §1
# [13] = target: AgNbp2
# Method: as §1
# [14] = target: AgRvs167
# Method: as §1
# [15] = target: AgSho1
# Method: as §1
# [16] = target: AgSla1-D1-D2
# Method: as §1
# [17] = target: AgSla1-D3
# Method: as §1
# [18] = target: CaAbp1-D1
# Method: as §1
# [19] = target: CaAbp1-D2
# Method: as §1
# [20] = target: CaBbc1
# Method: as §1
# [21] = target: CaBem1-D1
# Method: as §1
# [22] = target: CaBzz1-D1
# Method: as §1
# [23] = target: CaBzz1-D2
# Method: as §1
# [24] = target: CaCyk3
# Method: as §1
# [25] = target: CaFus1
# Method: as §1
# [26] = target: CaHof1
# Method: as §1
# [27] = target: CaHse1
# Method: as §1
# [28] = target: CaLsb1
# Method: as §1
# [29] = target: CaLsb4
# Method: as §1
# [30] = target: CaMyo5
# Method: as §1
# [31] = target: CaNbp2
# Method: as §1
# [32] = target: CaRvs167
# Method: as §1
# [33] = target: CaRvs167-3
# Method: as §1
# [34] = target: CaSho1
# Method: as §1
# [35] = target: CaSla1-D1-D2
# Method: as §1
# [36] = target: CaSla1-D3
# Method: as §1
# [37] = target: ScAbp1
# Method: as §1
# [38] = target: ScBbc1
# Method: as §1
# [39] = target: ScBem1-D1
# Method: as §1
# [40] = target: ScBzz1-D1
# Method: as §1
# [41] = target: ScBzz1-D2
# Method: as §1
# [42] = target: ScCyk3
# Method: as §1
# [43] = target: ScFus1
# Method: as §1
# [44] = target: ScHof1
# Method: as §1
# [45] = target: ScHse1
# Method: as §1
# [46] = target: ScLsb1
# Method: as §1
# [47] = target: ScLsb2
# Method: as §1
# [48] = target: ScLsb3
# Method: as §1
# [49] = target: ScLsb4
# Method: as §1
# [50] = target: ScMyo3
# Method: as §1
# [51] = target: ScMyo5
# Method: as §1
# [52] = target: ScNbp2
# Method: as §1
# [53] = target: ScPex13
# Method: as §1
# [54] = target: ScRvs167
# Method: as §1
# [55] = target: ScSho1
# Method: as §1
# [56] = target: ScSla1-D1-D2
# Method: as §1
# [57] = target: ScSla1-D3
# Method: as §1
# [58] = target: SpAbp1-D1
# Method: as §1
# [59] = target: SpBbc1
# Method: as §1
# [60] = target: SpBzz1-D1
# Method: as §1
# [61] = target: SpBzz1-D2
# Method: as §1
# [62] = target: SpCyk3
# Method: as §1
# [63] = target: SpHof1
# Method: as §1
# [64] = target: SpHof1-2
# Method: as §1
# [65] = target: SpHof1-3
# Method: as §1
# [66] = target: SpHse1
# Method: as §1
# [67] = target: SpLsb1
# Method: as §1
# [68] = target: SpLsb4
# Method: as §1
# [69] = target: SpMyo1
# Method: as §1
# [70] = target: SpNbp2
# Method: as §1
# [71] = target: SpPex13
# Method: as §1
# [72] = target: SpRvs167
# Method: as §1
# [73] = target: SpSla1-D1-D2
# Method: as §1
# [74] = target: SpSla1-D3
# Method: as §1
binder,measurement,setting,value
SKAKRPKFLLDLQIK,SPOT peptide array binding signal intensity,[1],32.5
same,SPOT peptide array binding signal intensity,[2],2
same,SPOT peptide array binding signal intensity,[3],60
same,SPOT peptide array binding signal intensity,[4],38
same,SPOT peptide array binding signal intensity,[5],29.5
same,SPOT peptide array binding signal intensity,[6],10
same,SPOT peptide array binding signal intensity,[7],152
same,SPOT peptide array binding signal intensity,[8],16.5
same,SPOT peptide array binding signal intensity,[9],154
same,SPOT peptide array binding signal intensity,[10],2.75
same,SPOT peptide array binding signal intensity,[11],16
same,SPOT peptide array binding signal intensity,[12],0.25
same,SPOT peptide array binding signal intensity,[13],11
same,SPOT peptide array binding signal intensity,[14],3.33
same,SPOT peptide array binding signal intensity,[15],15
same,SPOT peptide array binding signal intensity,[16],214
same,SPOT peptide array binding signal intensity,[17],5.5
same,SPOT peptide array binding signal intensity,[18],502
same,SPOT peptide array binding signal intensity,[19],337
same,SPOT peptide array binding signal intensity,[20],80.8
same,SPOT peptide array binding signal intensity,[21],13.5
same,SPOT peptide array binding signal intensity,[22],110
same,SPOT peptide array binding signal intensity,[23],127
same,SPOT peptide array binding signal intensity,[24],19
same,SPOT peptide array binding signal intensity,[25],510
same,SPOT peptide array binding signal intensity,[26],0.5
same,SPOT peptide array binding signal intensity,[27],≤ 0
same,SPOT peptide array binding signal intensity,[28],≤ 0
same,SPOT peptide array binding signal intensity,[29],3.5
same,SPOT peptide array binding signal intensity,[30],2
same,SPOT peptide array binding signal intensity,[31],72
same,SPOT peptide array binding signal intensity,[32],1.67
same,SPOT peptide array binding signal intensity,[33],40.8
same,SPOT peptide array binding signal intensity,[34],148
same,SPOT peptide array binding signal intensity,[35],11
same,SPOT peptide array binding signal intensity,[36],≤ 0
same,SPOT peptide array binding signal intensity,[37],19
same,SPOT peptide array binding signal intensity,[38],3.5
same,SPOT peptide array binding signal intensity,[39],9
same,SPOT peptide array binding signal intensity,[40],33
same,SPOT peptide array binding signal intensity,[41],24
same,SPOT peptide array binding signal intensity,[42],51
same,SPOT peptide array binding signal intensity,[43],268
same,SPOT peptide array binding signal intensity,[44],≤ 0
same,SPOT peptide array binding signal intensity,[45],486
same,SPOT peptide array binding signal intensity,[46],≤ 0
same,SPOT peptide array binding signal intensity,[47],≤ 0
same,SPOT peptide array binding signal intensity,[48],6
same,SPOT peptide array binding signal intensity,[49],2
same,SPOT peptide array binding signal intensity,[50],1.5
same,SPOT peptide array binding signal intensity,[51],1
same,SPOT peptide array binding signal intensity,[52],62
same,SPOT peptide array binding signal intensity,[53],4.25
same,SPOT peptide array binding signal intensity,[54],1.67
same,SPOT peptide array binding signal intensity,[55],398
same,SPOT peptide array binding signal intensity,[56],27
same,SPOT peptide array binding signal intensity,[57],5
same,SPOT peptide array binding signal intensity,[58],171
same,SPOT peptide array binding signal intensity,[59],1.75
same,SPOT peptide array binding signal intensity,[60],346
same,SPOT peptide array binding signal intensity,[61],0.5
same,SPOT peptide array binding signal intensity,[62],14.5
same,SPOT peptide array binding signal intensity,[63],25.2
same,SPOT peptide array binding signal intensity,[64],5
same,SPOT peptide array binding signal intensity,[65],386
same,SPOT peptide array binding signal intensity,[66],119
same,SPOT peptide array binding signal intensity,[67],1
same,SPOT peptide array binding signal intensity,[68],≤ 0
same,SPOT peptide array binding signal intensity,[69],≤ 0
same,SPOT peptide array binding signal intensity,[70],33.5
same,SPOT peptide array binding signal intensity,[71],2.5
same,SPOT peptide array binding signal intensity,[72],≤ 0
same,SPOT peptide array binding signal intensity,[73],3
same,SPOT peptide array binding signal intensity,[74],3
